Experimental data reported in PubChem BioAssay (NCATS).
Results filed as inconclusive are left out. Calls of active or inactive are those of the source. Unless noted, calls follow the shape of the dose curve; as a rule, active = well fitted curve in the direction sought with a large enough effect; inconclusive = small, poorly fitted or top-dose-only effect, or another doubt; inactive = no such curve, though single readings can be large; an effect the other way counts as inactive or inconclusive.

Assays:
[1] = S16 Schwann cell viability assay (CellTiter-Glo assay) (AID 624031);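 also: native untransfected S16 rat Schwann cells; cellular ATP luminescence as a viability measure; nearly all actives have a fitted effect of over 70% in size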
Method in brief: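 Concentration-effect curves come from CellTiter-Glo luminescence of S16 rat Schwann cells after 24 h compound exposure. Each reading was normalized to DMSO wells (0%) and wells without cells, and curves were ranked by r2 and response magnitude.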

[2] = S16 Schwann cell PMP22 intronic element firefly luciferase assay (AID 624032); also: nearly all actives have a fitted effect of over 30% in size; also: potency is read from the fitted curve at half-maximal effect
Method in brief: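 Rat S16 Schwann cells stably carrying firefly luciferase driven by a PMP22 intronic element, in 10% FBS, treated 24 h at 37 C. ONE-Glo luminescence normalized to PTC124 control and DMSO (0%); curves classed by r2, magnitude and activity.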

[3] = S16 Schwann cell PMP22 intronic element beta-lactamase assay (AID 624044; calls by dose curve; also: nearly all actives have a fitted effect of over 15% in size); conditions: S16 rat Schwann cells, PMP22 element beta-lactamase FRET, 24 h; ratio activity, negative = inhibition: at 38.3 µM (top of the series)
Method in brief: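 Beta-lactamase reporter under a PMP22 intronic regulatory element in stable S16 rat Schwann cells; 24 h compound exposure. 460 nm blue signal normalized between DMSO (0%) and potassium clavulanate, with 535 nm FRET tracking viability; curves classed by r2 and response.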

PC26 = test: qHTS profiling for inhibitors of Plasmodium falciparum proliferation (AID 504749); also: nearly all actives have a fitted effect of over 60% in size; also: potency is read from the fitted curve at half-maximal effect; conditions: P. falciparum in erythrocytes, SYBR Green DNA, 72 h; series mostly up to 28.7 µM
Method in brief: (§1)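 SYBR Green fluorescence (ex 485 nm, em 535 nm) reports parasite DNA after 72 h compound exposure of infected red cells at 0.3% parasitemia, 2.5% hematocrit; signal normalized to 0.29 uM artemisinin and vehicle wells.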

PC49 = test: as above; conditions: P. falciparum in erythrocytes, SYBR Green DNA, 72 h; series mostly up to 28.7 µM
Method in brief: as §1

[4] = molecular target: Luciferin 4-monooxygenase (Photinus pyralis) (UniProt P08659); test: Biochemical firefly luciferase enzyme assay for NPC (AID 624030);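 also: purified P. pyralis luciferase at 10 nM with luciferin and ATP substrate; nearly all actives have a fitted effect of over 70% in size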
Method in brief: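 Purified P. pyralis luciferase at 10 nM in 50 mM Tris Acetate (final), luminescence read within 5 minutes of enzyme addition to compounds. Activity normalised to PTC124 versus DMSO; concentration-response curves classed by r2, magnitude and activity.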

TAB109 = test: qHTS profiling for inhibitors of Plasmodium falciparum proliferation (AID 504749); also: nearly all actives have a fitted effect of over 60% in size; also: potency is read from the fitted curve at half-maximal effect; conditions: P. falciparum in erythrocytes, SYBR Green DNA, 72 h; series mostly up to 28.7 µM
Method in brief: as §1

[5] = molecular target: Cytochrome P450 3A4 (Homo sapiens) (UniProt P08684); test: qHTS Assay for Inhibitors and Substrates of Cytochrome P450 3A4 (AID 884); also: nearly all actives have a fitted effect of over 50% in size
Method in brief: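 Luminescent readout of luciferin produced by CYP3A4 (20 nM) dealkylation of Luciferin-PPXE, 25 uM (its KM). NADPH-driven reaction ran 60 min at RT after 10 min compound preincubation; data scaled to 57 uM ketoconazole as 100% inhibition.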

[6] = Confirmation and Secondary Assay for Modulators of Hemoglobin Beta Chain Splicing at IVS2 654 locus (AID 910);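 also: HeLa cells stably carrying EGFP split by mutant beta-globin IVS2-654 intron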
Method in brief: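 HeLa cells stably expressing EGFP interrupted by β-globin IVS2-654 intron, seeded overnight in Opti-MEM/2% FCS, then treated 2 days at 37 °C. Restored splicing read as total peak GFP intensity per well by laser scanning cytometry (488 nm excitation, 500–520 nm emission); 500 nM antisense PNA as control.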

Measured: Potency

Chain of Luciferin 4-monooxygenase (Photinus pyralis) (P08659 whole entry, looked up): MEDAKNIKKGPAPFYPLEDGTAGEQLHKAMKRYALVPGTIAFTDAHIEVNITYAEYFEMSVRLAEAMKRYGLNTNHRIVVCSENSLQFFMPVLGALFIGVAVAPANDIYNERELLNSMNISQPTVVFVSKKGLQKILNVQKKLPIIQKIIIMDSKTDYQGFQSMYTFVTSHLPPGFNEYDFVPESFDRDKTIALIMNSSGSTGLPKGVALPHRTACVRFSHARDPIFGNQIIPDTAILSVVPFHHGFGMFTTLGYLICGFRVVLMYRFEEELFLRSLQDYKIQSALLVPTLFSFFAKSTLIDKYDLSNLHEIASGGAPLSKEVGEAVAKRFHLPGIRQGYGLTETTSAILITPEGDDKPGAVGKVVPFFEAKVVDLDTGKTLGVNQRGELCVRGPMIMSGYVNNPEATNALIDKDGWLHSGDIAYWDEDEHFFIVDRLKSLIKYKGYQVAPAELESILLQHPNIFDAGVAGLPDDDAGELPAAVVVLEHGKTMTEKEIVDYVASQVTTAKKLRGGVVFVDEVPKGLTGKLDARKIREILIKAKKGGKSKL
Chain of Cytochrome P450 3A4 (Homo sapiens) (P08684 whole entry, looked up): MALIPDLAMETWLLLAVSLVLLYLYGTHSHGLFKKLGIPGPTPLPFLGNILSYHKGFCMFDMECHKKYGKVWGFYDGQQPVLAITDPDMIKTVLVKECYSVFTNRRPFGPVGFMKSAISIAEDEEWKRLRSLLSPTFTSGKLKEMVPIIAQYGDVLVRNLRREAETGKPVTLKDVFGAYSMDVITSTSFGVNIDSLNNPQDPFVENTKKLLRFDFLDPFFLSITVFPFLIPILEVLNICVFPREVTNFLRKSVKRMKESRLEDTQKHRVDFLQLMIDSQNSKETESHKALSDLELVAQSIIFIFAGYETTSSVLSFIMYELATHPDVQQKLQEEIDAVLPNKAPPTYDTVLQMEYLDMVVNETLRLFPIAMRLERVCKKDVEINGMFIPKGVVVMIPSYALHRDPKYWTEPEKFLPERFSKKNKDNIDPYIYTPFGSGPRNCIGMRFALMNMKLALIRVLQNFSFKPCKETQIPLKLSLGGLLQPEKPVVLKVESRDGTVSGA

O=C(OC[C@@H]1O[C@@](O)(COC(=O)c2cccnc2)[C@H](OC(=O)c2cccnc2)[C@H]1OC(=O)c1cccnc1)c1cccnc1
inactive: [1] | [3] | PC26 | PC49
active: [2] 2560 nM

OCCOC[C@H]1O[C@H](OCCO)[C@H](OCCO)[C@@H](OCCO)[C@@H]1OCCO (tested in a mixture with another compound)
inactive: [4] | [1] | [2] | PC26 | PC49 | TAB109

CC(=O)NC1[C@H]([C@H](O)[C@H](O)CO)OC(C(=O)O)=C[C@H]1N=C(N)N (some centres not stated)
inactive: [4] | [1] | [3] | PC26 | PC49 | TAB109

C=C(NCc1ccccc1)c1ccccc1O
inactive: [1] | [2] | [3] | PC26 | PC49 | TAB109

C=CCn1c(=O)n(C2OC(CO)C(O)C2O)c2nc(N)[nH]c(=O)c21 (configuration not stated)
inactive: [1] | [2] | [3] | PC26 | PC49 | TAB109

CC(C)(C)C(=O)OCC(=O)C1CCC2C3CCC4=CC(=O)CCC4(C)C3CCC12C (configuration not stated)
inactive: [3] | PC26 | PC49 | TAB109

OCC1O[C@H](O[C@H]2C(O)C(O)C(O)O[C@@H]2CO)C(O)C(O)C1O (some centres not stated)
inactive: [5] | [6] | [4] | [1] | [2] | PC26 | PC49 | TAB109

NC(=O)NC(CCC(=O)O)C(=O)O (configuration not stated)
inactive: [4] | [1] | [2] | [3] | PC49 | TAB109

C[C@H]1[C@@H](OC(=O)CCC(=O)O)OC2OC3(C)CC[C@H]4[C@H](C)CC[C@@H]1[C@@]24OO3 (some centres not stated)
active: [2] 2560 nM | PC26 3.4 nM | TAB109 2.5 nM
inactive: [3]

C[C@H]1OC(OC2C(O)[C@@H](O)C(OC3C(O)[C@@H](O)C(O)O[C@@H]3CO)O[C@@H]2CO)[C@H](O)C(O)C1N[C@H]1C=C(CO)[C@@H](O)[C@H](O)C1O (some centres not stated)
inactive: [4] | [1] | [2] | [3] | PC49 | TAB109
